Out of some 330,000 compounds screened, about 4,900 (1.5%) were called active. The sample holds actives, similar compounds and a random draw of the others, so the mix is not that of the screen.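 How the source made its calls: active means inhibition above about 50% at the single test dose (limit read from the data); inactive means the rest.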

Usually inhibition stands for the relative decrease from the control value, in per cent.

The target in this assay is Sentrin-specific protease 7 (Homo sapiens) (UniProt Q9BQF6). Put plainly: blockers of human SENP7 peptidase activity – biochemical, luminescence, uHTS, primary screen (AID 434973).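 Further: plate controls were DMSO with enzyme for no effect and no enzyme buffer wells for full effect.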 The conditions noted are these: recombinant SENP7, Z-RLRGG-aminoluciferin luminescence, 40 min; at 5 µM; active compounds read high.
With `O=[N+]([O-])c1ccc2c(c1)Nc1nc3ccccc3nc1N2`, the inhibition was -3.53% (inactive).
The same measure for `Cc1[nH]n(-c2ccc([N+](=O)[O-])cc2)c(=O)c1C=NCCN1CCN(C(=O)c2ccccc2F)CC1`: 82.4% (active); for `Cc1ccccc1N/N=C/c1ccc(N2CCOCC2)cc1`: -3.84% (inactive); for `COc1cc(SC)ccc1C(=O)N(Cc1ccccc1)c1ccccc1`: -1.54% (inactive).
Then `COc1ccc2c(c1OC)C(=O)OC2Nc1nc(-c2ccccc2)cs1` (stereo unspecified), with 1.44% (inactive); and `O=C(COc1ccc2oc3c(c2c1)CCCC3)Nc1ccccn1`, with 89.1% (active).
Then `Cc1cc(=O)n2[nH]c(-c3cccc(Cl)c3)cc2n1`, with 1.33% (inactive).
For the compound `O=C1/C(=C/c2cccs2)SC(=S)N1C1CCS(=O)(=O)C1` (stereo unspecified), the inhibition was 0.763% (inactive).
The same measure for `Cc1nnc2n1N=C(c1ccccc1)CS2`: -0.787% (inactive); for `O=C(CCNC(=O)C1CCN(S(=O)(=O)c2ccccc2)CC1)NC1CC1`: -2.25% (inactive).
Then `COc1ccc(N2C(=O)CCC(C(=O)Nc3ccccn3)C2c2ccc(OC)c(OC)c2)cc1` (stereo unspecified), with 9.84% (inactive).
Then `N#C/C(C(=S)Nc1ccccc1)=C1/NN=C(N2CCOCC2)N1c1ccccc1`, with -1.15% (inactive); and `COc1ccc(S(=O)(=O)N2CCN(C(=O)c3cc(C)oc3C)CC2)cc1`, with 3.33% (inactive); and `O=C(NC(=O)c1ccccc1)Nc1ccccc1O`, with 55.8% (active).
Regarding `O=c1ccnc(Nc2ccc(Cl)cc2)[nH]1`, the inhibition was 3.66% (inactive).
Then `Cc1nn(C(C)(C)C)c(OC(=O)CC(C)C)c1S(=O)(=O)c1ccccc1`, with 4.96% (inactive).
For the compound `CC(=O)N1c2ccc(S(=O)(=O)N3CCCC(C(=O)Nc4ccc(C)cc4C)C3)cc2CC1C` (stereo unspecified), the inhibition is 7.52% (inactive).
The same measure for `Cc1ccc(C(=O)N/C(=C/c2cccnc2)C(=O)O)cc1`: -9.12% (inactive); for `N/C(=N\OC(=O)CCC1CCCCC1)c1ccccn1`: 82% (active); for `CCc1ccc(C(=O)COC(=O)c2ccco2)cc1`: 68.9% (active).
The same measure for `O=C(O)c1ccc(S(=O)(=O)N2CCOCC2)o1`: -7.75% (inactive).
The same measure for `COC(=O)c1cccc(-n2[nH]nnc2=S)c1`: 8.95% (inactive); for `CC(C)C(=O)Nc1cccc(C(=O)Nc2ccc3c(c2)OCO3)c1`: 34.3% (inactive).
Take `O=c1c2cc(-c3ccccc3)sc2nc2n1N=C(c1cccs1)CS2`: the inhibition is 74.3% (active).
Then `O=C(c1cc(COc2c(F)cccc2F)on1)N1CCSCC1`, with 0.456% (inactive); and `O=C(CNCCC1=CCCCC1)Nc1ccccc1N1CCCCCC1`, with -5.33% (inactive); and `COc1ccc(C(=O)N2CCN(c3ncccn3)CC2)cc1S(=O)(=O)N1CCOCC1`, with 0.314% (inactive).
The same measure for `O=C(Nc1cc2ccccc2oc1=O)C1CCCCC1`: 0.223% (inactive); for `O=C(Nc1ccc(N2CCOCC2)cc1)c1ccc2c(c1)OCO2`: 16.9% (inactive); for `COc1cccc(Nc2nc(N)c([N+](=O)[O-])c(NCc3ccco3)n2)c1`: 3.33% (inactive).
Then `O=C(N/N=C/c1ccc2c(c1)OCO2)C(=O)N1CCCC1`, with 4% (inactive); and `CCNc1nc(N)nc(Oc2ccc(OCC)nn2)n1`, with 73.1% (active).
Consider `CC(C)(C)c1ccc(NC(=O)NCc2ccco2)cc1`, for which the inhibition is 90.7% (active).
Take `Cc1cc(C(=O)Cn2cnc3cc([N+](=O)[O-])ccc3c2=O)c(C)n1CC1CCCO1` (stereo unspecified): the inhibition was 1.73% (inactive).
Then `CCNC(=S)N1CCN(CCN=CC2=C(O)CC(C)(C)CC2=O)CC1`, with -0.44% (inactive).
Then `Cc1ccnc(NC(=O)c2ccoc2C)c1`, with 71.9% (active); and `CC(=O)Nc1ccc(/C=C/C(=O)c2ccccc2)cc1`, with -13.6% (inactive).
Then `CC[C@]1(C(=O)OC)[C@H]2C(=O)N(Cc3ccccc3)C(=O)[C@H]2[C@H]2CN=C(SCc3ccc(C#N)cc3)N21`, with -3.53% (inactive); and `C/C(=N\NC(=O)CNC(=O)C(c1ccccc1)c1ccccc1)c1ccc(C)cc1`, with -4.66% (inactive); and `O=C(Nc1ccccc1)c1nnsc1S(=O)(=O)c1ccc(Cl)cc1`, with 7.61% (inactive).
On to `CSc1nnc2ccc(-c3ccc(C)cc3)nn12`, for which the inhibition was -16.3% (inactive).
The same measure for `NCCCC[C@@H]1NC(=O)[C@H](CCC(=O)O)NC(=O)c2cc([N+](=O)[O-])cc(I)c2NCC[C@@H](C(N)=O)NC1=O`: 0.545% (inactive); for `CCCCN(CC(=O)NC(C)(C)C)C(=O)C(=O)Nc1ccc2c(c1)OCCO2`: -0.161% (inactive).
The same measure for `CCOc1cc(/C=C/c2nc3ccccc3c(=O)[nH]2)cc(Br)c1OC`: -1.26% (inactive).
Turning to `CCOc1ccc(S(=O)(=O)Nc2ccncc2)c(C)c1C`, the inhibition is -7.98% (inactive).
As to `CC1=NN(C(N)=S)C(=O)C1N=Nc1cc(Cl)ccc1Cl` (stereo unspecified), the inhibition was -5.66% (inactive).
As to `CC(C)CCNC(=O)c1ccc2c(Cl)c3c(nc2c1)CCC3`, the inhibition is 84.1% (active).
The same measure for `Cn1c(CCc2ccccc2)nnc1SCC(N)=O`: 0.317% (inactive); for `C=C(Br)Cn1c(CCCC)nc2ccccc21`: 2.52% (inactive); for `CC1CCN(C(=O)c2ccc(CSc3ccc(Cl)cc3)cc2)CC1`: -2.26% (inactive).
The same measure for `COC(=O)c1nn(-c2cccc(Cl)c2)ccc1=O`: 3.97% (inactive); for `O=C(NCCC1=CCCCC1)C1CCN(Cc2cnn(-c3ccccc3)c2-n2cccc2)CC1`: -3.45% (inactive); for `CC(C)(C)SCCNC(=O)c1cccc([N+](=O)[O-])c1`: 0.866% (inactive).
Then `O=c1oc2ccccc2cc1-c1cn(-c2ccccc2)c(=S)[nH]1`, with 99.2% (active); and `COc1ccc(CC(=O)N2N=C(C)CC2(O)C(F)(F)F)cc1` (stereo unspecified), with -2.12% (inactive); and `COc1cc(OC)cc(-c2nc(=S)n3ccsc3n2)c1`, with 0.18% (inactive).
In the case of `O=C(/C=C/c1ccc2c(c1)OCO2)NCc1ccc(F)cc1`, the inhibition is -2.53% (inactive).
Then `CC(=O)Nc1ccc(/C=N/NC(=O)c2cccs2)cc1`, with 67.7% (active); and `C=CCOc1ccc(/C=C/C(=O)OCC(=O)NC(C)c2ccc(F)cc2)cc1` (stereo unspecified), with -12.8% (inactive); and `COc1ccc(/C=C2\SC(=S)N(CCC(=O)Nc3cccc(C(=O)O)c3)C2=O)cc1OC`, with -3.5% (inactive).
Then `O=C(O)Cc1ccc(NC(=O)Nc2cccc3ccccc23)cc1`, with 18.4% (inactive).
